Experiment [1] has as its target Paired box protein Pax-6 (Homo sapiens) (UniProt P26367). In words: ATG_Pax6_CIS: Attagene CIS-FACTORIAL HepG2 Assay for human Paired Box 6 (PAX6) (AID 2282956). Particulars: HepG2 CIS-FACTORIAL PAX6 reporter transcription, RNA readout; actives raise or lower the signal. In outline:
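Read-out is reporter transcript level, measured by RT-PCR with fluorescent primer extension and capillary electrophoresis after 24 h dosing of transfected HepG2 cells. Activity in either direction fitted relative to DMSO control.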

A short description of experiment [2]: ATG_PXRE_CIS: Attagene CIS-FACTORIAL HepG2 Assay for human Pregnane X Receptor Element (PXRE) (AID 2282957). Particulars: HepG2 Attagene CIS-FACTORIAL PXRE reporter, mRNA; actives raise or lower the signal. The essentials:
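Bidirectional activity, baselined to DMSO, derived from reporter mRNA fluorescence (RT-PCR plus capillary electrophoresis) in HepG2 cells bearing cis-promoter reporter units, 24 h exposure.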

A short description of experiment [3]: ATG_PPRE_CIS: Attagene CIS-FACTORIAL HepG2 Assay for human Peroxisome Proliferator-activated Response Element (PPRE) (AID 2282958). The following applies: HepG2 PPRE cis-element reporter, Attagene transcription factor profiling; actives raise or lower the signal. In outline: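 HepG2 cells are transiently transfected with multiplexed cis-promoter reporter units to report endogenous PPAR activity. After 24 h dosing, reporter mRNA is read by RT-PCR and capillary electrophoresis. Fitting is bidirectional against DMSO.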

A short description of experiment [4]: ATG_RORE_CIS: Attagene CIS-FACTORIAL HepG2 Assay for human RAR-related Orphan Receptor Element (RORE) (AID 2282959). Particulars: HepG2 Attagene cis-factorial RORE reporter, mRNA; actives raise or lower the signal. In outline:
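HepG2 cells carrying transiently transfected cis-regulated reporter units; RORE-driven reporter mRNA quantified 24 h post-dosing by RT-PCR, 6-FAM primer extension, HpaI digestion and capillary electrophoresis. Bidirectional fit versus DMSO.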

Experiment [5] in a line: ATG_Sox_CIS: Attagene CIS-FACTORIAL HepG2 Assay for human SRY-box transcription factor (SOX) (AID 2282960). The following applies: HepG2 Attagene cis-factorial SOX reporter, mRNA; actives raise or lower the signal. In outline:
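HepG2 cells transiently transfected with multiple cis-regulated reporter units, then dosed for 24 h. Reporter mRNA quantified by RT-PCR, fluorescent labelling, HpaI digestion and capillary electrophoresis; bidirectional fit versus DMSO.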

The target of experiment [6] is Transcription factor Sp1 (Homo sapiens) (UniProt P08047). In words: ATG_Sp1_CIS: Attagene CIS-FACTORIAL HepG2 Assay for human Specificity Protein 1 (Sp1) (AID 2282961). Particulars: HepG2 Sp1 cis-reporter transcription, actives raise or lower the signal. In outline:
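HepG2 cells transiently transfected with multiplexed cis-regulated reporter constructs, chemical exposure 24 h. Reporter mRNA quantified by RT-PCR with capillary electrophoresis; bidirectional fit relative to DMSO.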

The nature of experiment [7]: ATG_SREBP_CIS: Attagene CIS-FACTORIAL HepG2 Assay for human Sterol Regulatory Element Binding (SREBP) (AID 2282962). Particulars: HepG2 Attagene cis-factorial SREBP reporter, mRNA; actives raise or lower the signal. In outline:
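Endogenous SREBP activity read as cis-element-driven reporter transcript in transiently transfected HepG2, 24 h post-dosing; quantified via RT-PCR plus capillary electrophoresis of fluorescent fragments. Gain or loss of signal fitted relative to DMSO baseline.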

The target in experiment [8] is Signal transducer and activator of transcription 3 (Homo sapiens) (UniProt P40763). Briefly: ATG_STAT3_CIS: Attagene CIS-FACTORIAL HepG2 Assay for human Signal Transducer and Activator of Transcription 3 (STAT3) (AID 2282963). Particulars: HepG2, Attagene cis-factorial STAT3 reporter transcription; actives raise or lower the signal. The essentials: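 Cis-factorial format: endogenous transcription factors in HepG2 drive transfected reporter units. After 24 h treatment, reporter RNA was reverse-transcribed, amplified, FAM-labelled and HpaI-digested before CE analysis; activity scored in both directions against DMSO.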

Experiment [9] is described as follows: ATG_TA_CIS: Attagene CIS-FACTORIAL HepG2 Assay for human TA Basal Promoter (AID 2282964). The following applies: HepG2 Attagene CIS-factorial TA basal promoter reporter; actives raise or lower the signal. The essentials: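 HepG2 cells transiently transfected with multiple reporter units under cis promoter elements, reporting endogenous transcription factor activity; this endpoint tracks the TA basal promoter as background control. Reporter mRNA after 24 h dosing measured by RT-PCR/capillary electrophoresis; bidirectional fits versus DMSO.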

Experiment [10] can be described thus: ATG_TCF_b_cat_CIS: Attagene CIS-FACTORIAL HepG2 Assay for human T-Cell-Factor with beta-catenin (TCF/b-cat) (AID 2282965). Particulars: HepG2 TCF/beta-catenin cis-reporter transcription, actives raise or lower the signal. In outline: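 Endogenous TCF/LEF activity read as reporter transcript level via RT-PCR and capillary electrophoresis fluorescence in transfected HepG2, 24 h exposure; gain or loss of signal fitted against DMSO controls.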

Experiment [11] is described as follows: ATG_TAL_CIS: Attagene CIS-FACTORIAL HepG2 Assay for human TAL Basal Promoter (AID 2282966).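 Further: background control endpoint measuring basal TAL promoter reporter mRNA not a specific factor.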 Particulars: HepG2 Attagene cis-factorial TAL promoter reporter; actives raise or lower the signal. The essentials:
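Human hepatoma HepG2 cells, transfected with promoter-regulated reporter units, were treated 24 h. Reporter transcript levels, measured through RT-PCR and capillary electrophoresis, were fitted for gain or loss relative to DMSO.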

Experiment [12] can be described thus: ATG_VDRE_CIS: Attagene CIS-FACTORIAL HepG2 Assay for human Vitamin D Receptor Element (VDRE) (AID 2282968). Particulars: HepG2 VDRE cis-reporter transcription, actives raise or lower the signal. In outline:
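Measures endogenous factor activity through cis-element-driven reporter transcripts in transiently transfected HepG2. Cells are treated 24 h; reporter mRNA is quantified by RT-PCR and capillary electrophoresis; fitting is bidirectional.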

Experiment [13] can be described thus: ATG_GAL4_TRANS: Attagene TRANS-FACTORIAL HepG2 Assay for GAL4 (Internal Marker) (AID 2282976; active means hit-call score of the fitted dose curve at least 0.9, where 1 is the maximum). Particulars: HepG2 Attagene TRANS GAL4 internal marker reporter. In outline: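 Liver HepG2 line bearing multiplexed GAL4-UAS reporter constructs; 24 h chemical treatment. Transcripts were quantified as fluorescent fragments on capillary electrophoresis after RT-PCR and HpaI cut, with activity fitted upward from DMSO.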

In experiment [14] the target is Estrogen receptor (Homo sapiens) (UniProt P03372). In words: ATG_ERa_TRANS: Attagene TRANS-FACTORIAL HepG2 Assay for human Estrogen Receptor alpha (ERa) (AID 2282970; active means hit-call score of the fitted dose curve at least 0.9, where 1 is the maximum). Particulars: HepG2 Attagene TRANS ERa GAL4 reporter, mRNA. The essentials: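 Signal derives from fluorescence of labelled reporter PCR fragments separated by capillary electrophoresis. HepG2 cells transiently carrying multiple GAL4-UAS reporter units were treated 24 hours, and induction above DMSO baseline was fitted as activity.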

Experiment [15] addresses X-box-binding protein 1 (Homo sapiens) (UniProt P17861). In words: ATG_Xbp1_CIS: Attagene CIS-FACTORIAL HepG2 Assay for human X-box Binding Protein 1 (XBP1) (AID 2282972). The following applies: HepG2 XBP1 cis-element reporter, Attagene multiplex; actives raise or lower the signal. In outline:
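Reporter transcripts were quantified by RT-PCR with fluorescent primer extension and capillary electrophoresis after 24 h chemical exposure. Cells: transiently transfected HepG2 carrying cis-regulated reporter constructs; data fitted bidirectionally relative to DMSO.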

Experiment [16] can be described thus: ATG_M_19_TRANS: Attagene TRANS-FACTORIAL HepG2 Assay for M19 Transcription Factor (Internal Marker) (AID 2282974; active means hit-call score of the fitted dose curve at least 0.9, where 1 is the maximum). The following applies: HepG2 Attagene TRANS-FACTORIAL M19 internal marker reporter. In outline:
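HepG2 transiently transfected with GAL4-UAS multiplex reporter constructs, exposed 24 h; reporter RNA quantified by RT-PCR, 6-FAM labeling, HpaI digestion and capillary electrophoresis; internal background marker fitted upward versus DMSO.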

Experiment [17] is described as follows: ATG_PBREM_CIS: Attagene CIS-FACTORIAL HepG2 Assay for human Phenobarbital-responsive Enhancer Module (PBREM) (AID 2282955). Particulars: HepG2 PBREM cis-reporter, Attagene multiplexed transcription; actives raise or lower the signal. In outline:
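HepG2 cells transiently transfected with multiple cis-regulated reporter units measure endogenous transcription factor activity; 24 h compound exposure. Reporter mRNA quantified by RT-PCR, fluorescent labelling, HpaI digestion and capillary electrophoresis; bidirectional fit versus DMSO.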

Experiment [18] in a line: ATG_TGFb_CIS: Attagene CIS-FACTORIAL HepG2 Assay for human Transforming Growth Factor (TGF) (AID 2282967). The following applies: HepG2 Attagene CIS TGFb reporter, mRNA transcription; actives raise or lower the signal. In outline:
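HepG2 cells transiently transfected with cis-promoter-driven multiple reporter units measure endogenous TF activity; reporter mRNA quantified at 24 h by RT-PCR, FAM labeling, HpaI digestion and capillary electrophoresis. Bidirectional fit vs DMSO.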

Experiment [19] concerns the target Nuclear receptor subfamily 1 group I member 3 (Homo sapiens) (UniProt Q14994). Briefly: ATG_CAR_TRANS: Attagene TRANS-FACTORIAL HepG2 Assay for human Constitutive Androstane Receptor (CAR) (AID 2282969; active means hit-call score of the fitted dose curve at least 0.9, where 1 is the maximum;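 further: activators raise reporter mRNA above DMSO so AC50 marks induction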). The following applies: HepG2 Attagene TRANS-FACTORIAL CAR reporter. The essentials: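 Signal is reporter mRNA induction relative to DMSO, measured 24 h after dosing by RT-PCR with fluorescent primer extension and capillary electrophoresis. Human HepG2 liver cells carried transiently transfected chimeric NR-Gal4/GAL4-UAS reporter constructs.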

Each structure is given as a SMILES string. Records with an inconclusive call do not appear. Calls of active or inactive are those of the source. How the source made its calls, unless noted: active means hit-call score of the fitted dose curve at least 0.9, where 1 is the maximum; inactive means score below 0.9.

Paired box protein Pax-6 (Homo sapiens), sequence (P26367 whole entry, looked up): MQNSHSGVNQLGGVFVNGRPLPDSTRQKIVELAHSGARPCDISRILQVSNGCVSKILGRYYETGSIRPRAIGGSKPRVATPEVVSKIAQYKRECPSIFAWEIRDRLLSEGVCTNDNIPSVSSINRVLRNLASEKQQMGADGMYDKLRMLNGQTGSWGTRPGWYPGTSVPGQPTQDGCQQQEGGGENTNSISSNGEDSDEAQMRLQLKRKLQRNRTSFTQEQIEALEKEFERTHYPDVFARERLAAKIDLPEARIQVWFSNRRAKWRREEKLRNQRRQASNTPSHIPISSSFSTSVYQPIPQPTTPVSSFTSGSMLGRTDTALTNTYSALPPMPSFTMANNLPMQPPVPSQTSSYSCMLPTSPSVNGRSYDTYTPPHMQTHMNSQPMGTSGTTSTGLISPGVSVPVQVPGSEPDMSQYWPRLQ
Transcription factor Sp1 (Homo sapiens), sequence (P08047 whole entry, looked up): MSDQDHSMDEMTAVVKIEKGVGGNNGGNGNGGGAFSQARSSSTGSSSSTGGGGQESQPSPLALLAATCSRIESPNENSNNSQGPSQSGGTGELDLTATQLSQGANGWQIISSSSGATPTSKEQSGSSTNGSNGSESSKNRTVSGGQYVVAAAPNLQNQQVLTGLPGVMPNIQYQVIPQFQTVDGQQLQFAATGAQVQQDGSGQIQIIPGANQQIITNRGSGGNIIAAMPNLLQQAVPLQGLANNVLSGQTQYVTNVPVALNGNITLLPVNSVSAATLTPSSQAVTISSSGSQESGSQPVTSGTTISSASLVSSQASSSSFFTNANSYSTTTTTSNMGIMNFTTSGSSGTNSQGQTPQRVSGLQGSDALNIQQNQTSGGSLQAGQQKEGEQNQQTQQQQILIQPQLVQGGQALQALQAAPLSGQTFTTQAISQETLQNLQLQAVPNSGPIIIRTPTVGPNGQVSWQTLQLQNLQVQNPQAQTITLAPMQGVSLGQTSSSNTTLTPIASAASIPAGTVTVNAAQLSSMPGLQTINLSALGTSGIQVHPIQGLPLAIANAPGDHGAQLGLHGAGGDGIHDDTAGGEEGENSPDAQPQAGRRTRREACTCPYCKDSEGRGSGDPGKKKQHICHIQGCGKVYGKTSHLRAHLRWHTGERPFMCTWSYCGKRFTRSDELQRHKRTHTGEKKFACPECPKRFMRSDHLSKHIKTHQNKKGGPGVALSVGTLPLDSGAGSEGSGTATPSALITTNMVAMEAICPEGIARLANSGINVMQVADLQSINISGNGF
Estrogen receptor (Homo sapiens), sequence (P03372 whole entry, looked up, the tested form may be a part): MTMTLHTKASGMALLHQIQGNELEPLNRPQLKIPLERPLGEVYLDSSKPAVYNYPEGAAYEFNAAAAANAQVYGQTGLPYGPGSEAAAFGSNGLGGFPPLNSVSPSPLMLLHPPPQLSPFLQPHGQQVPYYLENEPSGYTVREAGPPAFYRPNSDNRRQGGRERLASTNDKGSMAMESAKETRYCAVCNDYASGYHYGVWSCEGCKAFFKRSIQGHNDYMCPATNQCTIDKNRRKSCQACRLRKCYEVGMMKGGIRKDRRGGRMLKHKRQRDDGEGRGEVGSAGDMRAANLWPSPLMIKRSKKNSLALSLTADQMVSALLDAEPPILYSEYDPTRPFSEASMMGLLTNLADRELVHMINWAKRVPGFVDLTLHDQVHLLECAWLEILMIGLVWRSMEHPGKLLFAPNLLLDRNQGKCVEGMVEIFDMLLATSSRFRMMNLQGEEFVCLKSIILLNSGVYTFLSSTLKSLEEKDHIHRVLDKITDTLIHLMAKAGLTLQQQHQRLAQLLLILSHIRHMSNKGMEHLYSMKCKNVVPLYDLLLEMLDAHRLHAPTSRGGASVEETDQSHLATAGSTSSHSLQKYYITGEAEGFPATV
Signal transducer and activator of transcription 3 (Homo sapiens), sequence (P40763 whole entry, looked up): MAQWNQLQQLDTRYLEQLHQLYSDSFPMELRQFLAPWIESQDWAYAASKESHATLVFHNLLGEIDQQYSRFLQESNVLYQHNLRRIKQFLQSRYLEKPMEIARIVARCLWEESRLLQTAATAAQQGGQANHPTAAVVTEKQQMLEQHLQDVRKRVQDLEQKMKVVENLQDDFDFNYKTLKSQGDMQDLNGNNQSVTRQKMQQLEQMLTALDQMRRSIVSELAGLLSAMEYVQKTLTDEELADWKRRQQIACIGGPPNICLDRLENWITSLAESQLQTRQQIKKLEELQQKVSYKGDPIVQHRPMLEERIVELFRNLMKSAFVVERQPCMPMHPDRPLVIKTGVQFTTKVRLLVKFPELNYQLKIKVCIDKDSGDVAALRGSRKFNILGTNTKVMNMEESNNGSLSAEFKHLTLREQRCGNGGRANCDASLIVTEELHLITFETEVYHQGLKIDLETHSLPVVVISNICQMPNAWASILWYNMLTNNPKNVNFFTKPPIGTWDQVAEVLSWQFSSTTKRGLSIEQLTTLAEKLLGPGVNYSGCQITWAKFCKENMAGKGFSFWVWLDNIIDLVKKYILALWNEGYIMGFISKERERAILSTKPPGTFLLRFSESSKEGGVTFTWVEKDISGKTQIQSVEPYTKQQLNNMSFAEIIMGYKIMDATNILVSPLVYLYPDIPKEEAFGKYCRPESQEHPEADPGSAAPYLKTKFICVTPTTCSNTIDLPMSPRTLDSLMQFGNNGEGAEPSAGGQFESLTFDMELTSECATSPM
X-box-binding protein 1 (Homo sapiens), sequence (P17861 whole entry, looked up): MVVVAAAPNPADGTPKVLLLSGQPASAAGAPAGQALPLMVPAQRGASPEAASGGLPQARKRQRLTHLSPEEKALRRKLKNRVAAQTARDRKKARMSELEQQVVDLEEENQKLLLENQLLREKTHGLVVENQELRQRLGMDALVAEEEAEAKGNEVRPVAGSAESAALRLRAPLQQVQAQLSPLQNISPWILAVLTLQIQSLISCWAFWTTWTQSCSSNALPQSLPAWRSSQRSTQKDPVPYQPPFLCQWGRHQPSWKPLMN
Nuclear receptor subfamily 1 group I member 3 (Homo sapiens), sequence (Q14994 whole entry, looked up, the tested form may be a part): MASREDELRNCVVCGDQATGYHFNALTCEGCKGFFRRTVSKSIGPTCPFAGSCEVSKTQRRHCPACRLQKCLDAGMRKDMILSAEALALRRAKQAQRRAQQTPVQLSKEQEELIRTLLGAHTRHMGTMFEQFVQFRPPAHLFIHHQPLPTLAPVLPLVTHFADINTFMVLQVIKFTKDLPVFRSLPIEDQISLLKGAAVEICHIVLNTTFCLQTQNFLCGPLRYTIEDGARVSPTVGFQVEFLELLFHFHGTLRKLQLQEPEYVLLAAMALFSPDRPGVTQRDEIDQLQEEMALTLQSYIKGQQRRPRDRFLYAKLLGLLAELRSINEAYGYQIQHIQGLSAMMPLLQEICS

Take `CC12CCC(CC1)C(C)(C)O2`: the result in [1], in [2], in experiment [3], in experiment [4], in [5] and in experiment [6] was inactive. In addition, the compound was classed as inactive in experiment [7], in experiment [8], in experiment [9], in experiment [10], in experiment [11] and in [12]. In addition, the compound was called inactive in [13].

Regarding `CCCCCC[C@@H](O)C/C=C\CCCCCCCC(=O)OCC(O)CO` (stereo partly specified), the AC50 (as a rule, the midpoint of the concentration-response curve, whichever way the signal moves) was 134 µM (active) in [1]; 11 µM (active) in experiment [3]; 190 µM (active) in experiment [6]; 122 µM (active) in [7]; 150 µM (active) in [9]; 164 µM (active) in [11]. In addition, the AC50 in experiment [15] is 175 µM (active). For the same compound, the outcome in experiment [2], in experiment [4], in [5], in [8], in experiment [10] and in [12] was inactive. The result in experiment [14], in [16] and in experiment [13] was inactive.

In the case of `CC(=O)OC/C=C(/C)CCC=C(C)C`, the outcome in experiment [17], in experiment [1], in [4], in experiment [5], in experiment [7] and in experiment [8] was inactive. The call in [9], in experiment [10], in experiment [11], in experiment [18], in experiment [14] and in [15] was inactive. In addition, the result in experiment [16] and in experiment [13] was inactive.

As to `CCCCCC1=CCCC1=O`, the outcome in [17], in experiment [1], in experiment [3], in experiment [5], in [7] and in experiment [8] was inactive. Further, the compound was called inactive in experiment [9], in experiment [10], in experiment [11], in experiment [18], in experiment [12] and in [19]. Further, the call in experiment [14] was inactive.

For the compound `O=C1CCCN1C1CCCCC1`, the outcome in experiment [17], in experiment [1], in experiment [4], in experiment [5], in [6] and in experiment [7] was inactive. The outcome in experiment [8], in experiment [10], in [11], in experiment [18], in experiment [12] and in experiment [19] was inactive. Also, the call in experiment [14], in experiment [15] and in [16] was inactive.

For the origin of these results see PubChem BioAssay (EPA / NIEHS).
